Assay results taken from PubChem BioAssay.

Assay: probe aLefty2 binding to arrayed compounds – biochemical, biotinylated probe, 635/667 nm fluorescence, primary screen (AID 1094);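 also: score merges spot fluorescence near 667 nm with spot signal-to-noise ratio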
Details: small-molecule microarray, higher = more signal

**Q.** Which composite z-score does the source give for `[N-]=[N+]=Nc1ccccc1[C@H]1OC(c2ccc(OCCCO)cc2)=N[C@@]1(Cc1ccccc1)C(=O)N1CCCCC1` here?
**A.** 0.339

**Q.** With `CCCNC(=O)[C@@]1(c2ccc([N+](=O)[O-])cc2)CC(=O)N(C2CCCCC2)[C@@H]1c1ccc(CO)cc1` as the compound, how does the composite z-score read?
**A.** 0.0744

**Q.** For `CN1C(=O)C2C=CC(C(O)c3ccccn3)N(N(c3ccccc3)c3ccccc3)C2C1=O` (stereo unspecified), which composite z-score is on record?
**A.** 0.235

**Q.** Which composite z-score does the source give for `COCCOC(=O)N1C(=O)[C@@]2(c3cc(C#CC4=CCCCC4)ccc31)[C@H](c1ccc(O)cc1)N1[C@H](c3ccccc3)[C@H](c3ccccc3)OC(=O)[C@H]1[C@@H]2C(=O)N1CCN(c2ncccn2)CC1` here?
**A.** -0.192

**Q.** Which composite z-score does the source give for `C[N+](C)(C)CCCCCCNC(=O)[C@H]1C[C@H]2C(=O)N[C@@H](Cc3ccccc3)C(=O)N2[C@H]1c1ccc(O)cc1` here?
**A.** -0.0769

**Q.** Which composite z-score does the source give for `O=C1NC(=O)C2C1C=CC(C(O)c1cccc3ccccc13)N2Nc1ccc(Cl)cc1Cl` (stereo unspecified) here?
**A.** 0.162

**Q.** With `COC(=O)[C@@]1(Cc2ccc(F)cc2)[C@H]2c3cc(C(=O)N4CCCC4)n(CCc4ccc(O)c(O)c4)c3C[C@H]2CN1C(=O)c1ccccc1` as the compound, how does the composite z-score read?
**A.** 1.17

**Q.** With `O=C(CS)NCCCCCCNC(=O)[C@H]1C[C@H]2C(=O)N[C@@H](Cc3ccccc3)C(=O)N2[C@H]1c1ccc(O)cc1` as the compound, how does the composite z-score read?
**A.** -0.316

**Q.** With `C#CCN([C@@H](Cc1ccc(O)cc1)C(=O)OC)[C@@H](/C=C/C1CC1)[C@H](O)Cc1ccccc1` as the compound, how does the composite z-score read?
**A.** -0.241

**Q.** Which composite z-score does the source give for `CCOC(=O)c1ccc(NC(=O)O[C@H]2[C@H](OC(=O)Nc3ccc4c(c3)OCO4)[C@@H](OC(=O)Nc3ccc4c(c3)OCO4)[C@@H](OC)O[C@@H]2CO)cc1` here?
**A.** 0.119

**Q.** For `O=c1n(-c2ccccc2)c(=O)n2n1CC(COc1ccccc1)=C([C@H](O)CCc1ccccc1)[C@@H]2CO`, which composite z-score is on record?
**A.** -0.153

**Q.** For `COc1ccc([Si](C)(C)[C@@H]2[C@@H](CC(=O)N3Cc4ccccc4C[C@H]3CO)O[C@]3(C(=O)N(Cc4cccc(N5C(=O)c6cccc7cccc5c67)c4)c4ccccc43)[C@H]2C)cc1`, which composite z-score is on record?
**A.** -0.0144

**Q.** Which composite z-score does the source give for `CN(C)C(=O)[C@]1(CCS(=O)(=O)c2ccccc2)N=C(c2ccc(OCCCO)cc2)O[C@@H]1c1ccccc1N=[N+]=[N-]` here?
**A.** 0.429

**Q.** Which composite z-score does the source give for `COC(=O)[C@@]1(Cc2ccc(OC)cc2)[C@H]2c3cc(C(=O)N4CCCC4)n(Cc4c(-c5ccccc5)noc4C)c3C[C@H]2CN1C(=O)c1ccccc1` here?
**A.** 0.422

**Q.** For `O=C1O[C@H](c2ccccc2)[C@H](c2ccccc2)N2[C@H]1[C@@H](C(=O)O)[C@]1(C(=O)Nc3ccc(C#CC4=CCCCC4)cc31)[C@H]2c1ccc(O)cc1`, which composite z-score is on record?
**A.** 0.0169

**Q.** For `COc1cc2c(cc1OC)CN(C(=O)[C@@H]1[C@H]3C(=O)O[C@H](c4ccccc4)[C@H](c4ccccc4)N3[C@H](c3ccc(OCCO)cc3)[C@@]13C(=O)Nc1ccccc13)CC2`, which composite z-score is on record?
**A.** -0.126

**Q.** With `COC(=O)[C@@]1(Cc2ccccc2)[C@H]2c3cc(C(=O)N(C)C)n(CCN4CNCC4=O)c3C[C@H]2CN1C(=O)c1ccccc1` as the compound, how does the composite z-score read?
**A.** 0.96

**Q.** With `CN(C)c1ccc(C(O)C2C=CC3C(=O)N(c4ccccc4)C(=O)C3N2Nc2ccc([N+](=O)[O-])cc2)cc1` (stereo unspecified) as the compound, how does the composite z-score read?
**A.** 0.401

**Q.** Which composite z-score does the source give for `C=C(C)c1cc2c(c(CCCCCC)n1)[Si](C(C)C)(C(C)C)OC2` here?
**A.** -0.193

**Q.** With `O=C1O[C@@H](c2ccccc2)[C@@H](c2ccccc2)N2[C@@H](c3ccc(O)cc3)[C@]3(C(=O)Nc4ccc(C#CC5(O)CCCCCC5)cc43)[C@@H](C(=O)NC[C@H](O)c3ccccc3)[C@H]12` as the compound, how does the composite z-score read?
**A.** -0.242

**Q.** Which composite z-score does the source give for `COCCCNC(=O)[C@@]1(Cc2ccccc2N=[N+]=[N-])N=C(c2ccc(OCCCO)cc2)O[C@H]1c1ccccc1` here?
**A.** 0.0894

**Q.** With `O=C1O[C@H](c2ccccc2)[C@H](c2ccccc2)N2[C@H]1[C@@H](C(=O)Nc1nc3ccccc3s1)[C@]1(C(=O)Nc3ccc(C#CCCO)cc31)[C@H]2c1ccc(O)cc1` as the compound, how does the composite z-score read?
**A.** 0.0769

**Q.** For `COC(=O)[C@@]1(Cc2ccccc2)[C@H]2c3cc(C(=O)N(C)C)n(CCc4ccc(O)c(OC)c4)c3C[C@H]2CN1C(=O)c1ccccc1`, which composite z-score is on record?
**A.** 0.425

**Q.** Which composite z-score does the source give for `O=C1OCC=C[C@H]2OC34C=CCN(c5ccc(Cl)cc5)C(=O)[C@H]3N(CCO)C(=O)[C@@H]4[C@@H]12` (stereo partly specified) here?
**A.** -0.286

**Q.** For `CC(C)Cc1ccc(CN2CC[C@@H](NC(=O)Nc3ccccc3)C2)cc1`, which composite z-score is on record?
**A.** -0.138

**Q.** For `C=CCC(OC(C)=O)[C@@H]1[C@@H](N(Cc2cc3ccccc3o2)C(=O)c2ccc(-c3ccccc3)cc2)c2cc(OCCCO)ccc2N1C(=O)c1ccc2ccccc2c1` (stereo partly specified), which composite z-score is on record?
**A.** -0.0485

**Q.** With `Cc1ccc(S[C@]2(C(=O)O)CC(=O)N(Cc3ccccc3Cl)[C@@H]2c2ccc(CO)cc2I)cc1` as the compound, how does the composite z-score read?
**A.** -0.131

**Q.** For `COCCCNC(=O)[C@@]1(Sc2ccc(C)cc2)CC(=O)N(C2CCCCC2)[C@@H]1c1ccc(CO)cc1`, which composite z-score is on record?
**A.** 0.0977

**Q.** Which composite z-score does the source give for `COCC1=C2[C@@H](CCc3ccccc3)OB(O)C[C@@H]2[C@@H]2C(=O)C=CC(=O)[C@@H]2C1` here?
**A.** -0.143

**Q.** Which composite z-score does the source give for `COc1ccc([Si](C)(C)[C@@H]2[C@@H](CCn3cc([C@H](O)c4ccccc4)nn3)O[C@]3(C(=O)N(Cc4ccc(N5CCC5=O)cc4)c4ccccc43)[C@H]2C)cc1` here?
**A.** -0.177

**Q.** Which composite z-score does the source give for `CCOc1cc(C(O)C2C=CC3C(=O)N(C)C(=O)C3N2Nc2ccccc2)ccc1O` (stereo unspecified) here?
**A.** 0.0258

**Q.** For `C=C(C(=O)CC[C@@H](OC(C)=O)c1ccc(CO)o1)C(C)C`, which composite z-score is on record?
**A.** -0.186

**Q.** Which composite z-score does the source give for `CC(=O)NCCCC[C@@H]1NC(=O)[C@@H]2C[C@H](C(=O)NCCCC[N+](C)(C)C)[C@H](c3ccc(O)cc3)N2C1=O` here?
**A.** -0.0774

**Q.** Which composite z-score does the source give for `CCOC(=O)C1CCCCN1` (stereo unspecified) here?
**A.** 0.697

**Q.** For `C=CCOC(=O)[C@H]1[C@@H]2C(=O)O[C@@H](c3ccccc3)[C@@H](c3ccccc3)N2[C@@H](c2ccc(OCCOC(=O)[C@@H]3C[C@@H]4C(=O)N[C@@H](CCCCN(C)C)C(=O)N4[C@@H]3c3ccc(O)cc3)cc2)[C@]12C(=O)Nc1ccccc12`, which composite z-score is on record?
**A.** 0.253

**Q.** For `CCCC[C@@H]1C[C@H]1[C@@H](NC(=O)c1cccs1)c1ccc(C(F)(F)F)cc1`, which composite z-score is on record?
**A.** -0.0009
